APP 5UTR inh: APP translation inhibition | SH-SY5Y APP 5'UTR-luciferase reporter, luminescence | 190,000 compounds, 0.82% hits | inhibition, % at 2 µM | AID 1285;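 active = inhibition above a set limit, derived from the sample mean plus 3 SD, cut at about 45% in these data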
aSyn UTR inh: MLPCN primary screen, SNCA 5' untranslated region; alpha-synuclein 5'UTR reporter, inhibitor activity; inhibition, % (tested at 7.5 µM); 300,000 compounds, 0.82% hits; AID 1813; in the data active = inhibition above about 60%;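 also: H4 neuroglioblastoma cells stably carrying SNCA 5'UTR luciferase fusion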
BaF3 tox: parental Ba/F3 viability inhibition as JAK2V617F counter-screen; CellTiter-Glo ATP luminescence; inhibition, % at 5.6 µM; 220,000 compounds, 1.1% hits; AID 1486;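 active = inhibition above a per-campaign cutoff, the mean inhibition of all tested compounds plus 3 SD, cut at about 27% in these data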
KLF5 inhibitor: inhibitors of KLF5 expression; 290,000 compounds, 0.23% hits; inhibition, % at 5 µM; AID 1700; DLD-1 KLF5 promoter-luciferase reporter, luminescence;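 active = inhibition above a per-plate limit of that plate's mean compound inhibition plus 3 SD, cut at about 60% in these data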;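 also: higher means less KLF5 promoter-driven luciferase light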
IEC-6 cytotox: kills IEC-6 intestinal cells in KLF5 counter-screen | AID 1825 | IEC-6 cytotoxicity, luminescence viability | 290,000 compounds, 0.78% hits | inhibition, % at 5 µM; in the data active = inhibition above about 22%
Ba/F3 V617F tox: lowers viability of Ba/F3 cells expressing EpoR and JAK2V617F. ATP luminescence. inhibition, % at 5.6 µM. 220,000 compounds, 1.1% hits. AID 1446;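 active = inhibition above the campaign mean plus 3 SD over all tested compounds, cut at about 24% in these data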;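 also: cytokine-independent growth of Ba/F3 cells driven by EpoR plus mutant JAK2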
Numbers stand for hits. Compounds with a hit are over-represented: about 2.2% of the library has one in this group of screens.

What do the screens show for `c1ccc(-c2noc(-c3cccnc3)n2)nc1`?
APP 5UTR inh: inactive; aSyn UTR inh: inactive; BaF3 tox: inactive; KLF5 inhibitor: inactive; IEC-6 cytotox: inactive; Ba/F3 V617F tox: inactive

Results for Cn1cc(C(=O)Nc2ccc(F)c(F)c2)cn1 ?
APP 5UTR inh: 50; aSyn UTR inh: inactive; BaF3 tox: inactive; KLF5 inhibitor: inactive; IEC-6 cytotox: inactive; Ba/F3 V617F tox: inactive

How did O=C(NNC(=O)C1[C@H]2CCCC[C@@H]12)Nc1cccc2ccccc12 (stereo partly specified) do in these assays?
aSyn UTR inh: inactive; BaF3 tox: inactive; KLF5 inhibitor: inactive; IEC-6 cytotox: inactive; Ba/F3 V617F tox: inactive

How did CCOc1cc(C)c(S(=O)(=O)Nc2ccc3cn[nH]c3c2)cc1C do in these assays?
APP 5UTR inh: inactive; aSyn UTR inh: inactive; BaF3 tox: 40; KLF5 inhibitor: inactive; IEC-6 cytotox: inactive; Ba/F3 V617F tox: inactive

Results for COc1ccc(S(=O)(=O)Nc2ccc(Oc3ncccn3)c(Cl)c2)cc1 ?
APP 5UTR inh: 46; aSyn UTR inh: inactive; BaF3 tox: inactive; KLF5 inhibitor: inactive; IEC-6 cytotox: inactive; Ba/F3 V617F tox: inactive

How did Nc1c(Cl)cc(-c2csc(NC(CO)c3nc4ccccc4n3CCOCCO)n2)cc1Cl (stereo unspecified) do in these assays?
aSyn UTR inh: inactive

How did Nc1ccc(C(=O)N/N=C/c2cn(Cc3ccc(F)cc3)c3ccccc23)cc1 do in these assays?
aSyn UTR inh: 64.3; KLF5 inhibitor: inactive; IEC-6 cytotox: inactive

Results for CN[C@H]1CCc2cc(OC)c(OC)c(OC)c2-c2ccc(N(C)CC(OC)OC)c(=O)cc21 ?
aSyn UTR inh: 70.2; KLF5 inhibitor: inactive; IEC-6 cytotox: inactive

What do the screens show for `CCOc1ccc(C(=O)NN2CCOCC2)cc1`?
aSyn UTR inh: inactive; KLF5 inhibitor: inactive; IEC-6 cytotox: inactive

Results for CCOC(=O)Cn1ccc(NC(=O)c2ccc(F)cc2)n1 ?
aSyn UTR inh: inactive; KLF5 inhibitor: inactive; IEC-6 cytotox: inactive

What do the screens show for `Cc1nc(-n2[nH]c3c(c2=O)CCCC3)[nH]c(=O)c1Cc1ccccc1`?
APP 5UTR inh: inactive; aSyn UTR inh: 90; BaF3 tox: inactive; KLF5 inhibitor: inactive; IEC-6 cytotox: inactive; Ba/F3 V617F tox: inactive

Results for COc1ccc(C(CNC(=O)COc2ccc(Cl)cc2C)N2CCCCC2)cc1 (stereo unspecified) ?
aSyn UTR inh: inactive; KLF5 inhibitor: inactive; IEC-6 cytotox: inactive

How did O=C(Nc1ccccn1)c1onc2c1CCCC2 do in these assays?
APP 5UTR inh: inactive; aSyn UTR inh: 96; BaF3 tox: inactive; KLF5 inhibitor: inactive; IEC-6 cytotox: inactive; Ba/F3 V617F tox: inactive

What do the screens show for `Cc1cc(C)cc(-n2c(C)cc(/C=N/NC(=O)CN(c3c(C)cccc3C)S(C)(=O)=O)c2C)c1`?
APP 5UTR inh: 90.2; aSyn UTR inh: inactive; BaF3 tox: inactive; KLF5 inhibitor: inactive; IEC-6 cytotox: inactive; Ba/F3 V617F tox: inactive

How did O=Cc1ccc(OC(=O)CCCCC(=O)Oc2ccc(C=O)cc2)cc1 do in these assays?
aSyn UTR inh: inactive; KLF5 inhibitor: inactive; IEC-6 cytotox: inactive

Results for CC(C)C(C(=O)Nc1ccc(N2CCOCC2)cc1)N1C(=O)c2ccccc2C1=O (stereo unspecified) ?
APP 5UTR inh: inactive; aSyn UTR inh: inactive; BaF3 tox: 60.4; KLF5 inhibitor: inactive; IEC-6 cytotox: inactive; Ba/F3 V617F tox: inactive

What do the screens show for `O=C(Nn1cnnc1)c1cc2c(s1)CCCC2`?
APP 5UTR inh: inactive; aSyn UTR inh: inactive; BaF3 tox: inactive; KLF5 inhibitor: inactive; IEC-6 cytotox: inactive; Ba/F3 V617F tox: inactive

What do the screens show for `CN(C)c1ccc(C(CNC(=O)Cc2cccc3ccccc23)N(C)C)cc1` (stereo unspecified)?
aSyn UTR inh: inactive; KLF5 inhibitor: inactive; IEC-6 cytotox: inactive

How did COC(=O)c1sc(-c2ccc(C(C)(C)C)cc2)cc1NC(=O)CSCC(=O)O do in these assays?
aSyn UTR inh: inactive; BaF3 tox: inactive; KLF5 inhibitor: inactive; IEC-6 cytotox: inactive; Ba/F3 V617F tox: inactive

How did O=C(N/N=C/c1ccc([N+](=O)[O-])o1)c1cc2ccccc2o1 do in these assays?
aSyn UTR inh: 66; BaF3 tox: inactive; KLF5 inhibitor: inactive; IEC-6 cytotox: inactive; Ba/F3 V617F tox: inactive

What do the screens show for `Cc1cc(C(=O)COc2ccccc2C(N)=O)c(C)n1CC1CCCO1` (stereo unspecified)?
APP 5UTR inh: inactive; aSyn UTR inh: inactive; BaF3 tox: 62; KLF5 inhibitor: inactive; IEC-6 cytotox: inactive; Ba/F3 V617F tox: 45

Results for CCN(CC)S(=O)(=O)c1cccc(-c2n[nH]c(=S)n2/N=C/c2ccc(OC)cc2)c1 ?
APP 5UTR inh: inactive; aSyn UTR inh: inactive; BaF3 tox: inactive; KLF5 inhibitor: inactive; IEC-6 cytotox: inactive; Ba/F3 V617F tox: inactive

What do the screens show for `C=CCSc1nc2ccccc2n1C(=O)/C=C/c1cc(OC)c(OC)c(OC)c1`?
APP 5UTR inh: 57.6; aSyn UTR inh: inactive; BaF3 tox: inactive; KLF5 inhibitor: inactive; IEC-6 cytotox: inactive; Ba/F3 V617F tox: inactive

How did Cc1cc(C)nc(N2CCCC(C(=O)Nc3cccc(Cl)c3)C2)n1 (stereo unspecified) do in these assays?
aSyn UTR inh: inactive; KLF5 inhibitor: inactive; IEC-6 cytotox: inactive

How did COc1ccc(-c2nc3ccccc3n2Cc2ccc(C)cc2)cc1 do in these assays?
APP 5UTR inh: inactive; aSyn UTR inh: inactive; BaF3 tox: inactive; KLF5 inhibitor: inactive; IEC-6 cytotox: inactive; Ba/F3 V617F tox: inactive

What do the screens show for `Cc1ccc(Cn2ccc(=O)c(OCc3ccccc3)c2C)cc1`?
APP 5UTR inh: inactive; aSyn UTR inh: inactive; BaF3 tox: inactive; KLF5 inhibitor: inactive; IEC-6 cytotox: inactive; Ba/F3 V617F tox: inactive

What do the screens show for `COc1ccc(C(=O)c2c(C(F)(F)F)oc3c2C(=O)c2ccccc2C3=O)cc1`?
APP 5UTR inh: inactive; aSyn UTR inh: 109.0; BaF3 tox: inactive; KLF5 inhibitor: inactive; IEC-6 cytotox: inactive; Ba/F3 V617F tox: inactive

What do the screens show for `COc1ccc(OC)c(S(=O)(=O)Nc2cc3c(cc2N2CCCC2)n(C)c(=O)c(=O)n3C)c1`?
aSyn UTR inh: inactive; KLF5 inhibitor: inactive; IEC-6 cytotox: inactive

Results for Cc1ccc(N=Nc2ccc(O)cc2)c(Br)c1 ?
aSyn UTR inh: inactive; KLF5 inhibitor: inactive; IEC-6 cytotox: inactive

How did Cc1cc(NC(=O)c2ccc3c(c2)OCCO3)no1 do in these assays?
APP 5UTR inh: inactive; aSyn UTR inh: 61.8; BaF3 tox: inactive; KLF5 inhibitor: inactive; IEC-6 cytotox: inactive; Ba/F3 V617F tox: inactive

Results for Cc1nc2ccccc2c2oc(C(=O)NCCCN3CCCC(C)C3)cc12 (stereo unspecified) ?
aSyn UTR inh: inactive; KLF5 inhibitor: inactive; IEC-6 cytotox: inactive

Results for Cc1c(N/N=C(\C#N)C(=O)c2ccc(Cl)cc2)c(=O)n(-c2ccccc2)n1C ?
APP 5UTR inh: 73.3; aSyn UTR inh: 86.3; BaF3 tox: 62.4; KLF5 inhibitor: inactive; IEC-6 cytotox: inactive; Ba/F3 V617F tox: 31.2

How did O=C(CN1C(=O)c2ccccc2S1(=O)=O)c1ccc(O)c(O)c1 do in these assays?
aSyn UTR inh: 64; BaF3 tox: inactive; KLF5 inhibitor: inactive; IEC-6 cytotox: inactive; Ba/F3 V617F tox: inactive

Results for O=S(=O)(c1cccc(C(F)(F)F)c1)N1CCCC1c1cccnc1 (stereo unspecified) ?
aSyn UTR inh: inactive; BaF3 tox: 32.1; KLF5 inhibitor: inactive; IEC-6 cytotox: inactive; Ba/F3 V617F tox: inactive

High-throughput results: PubChem BioAssay, several laboratories
